Tg IFNy HTS = T. gondii growth inhibition under IFN-gamma | Toxoplasma gondii growth in IFN-gamma-treated host cells; hits give low values | activity change, negative = inhibition, % (concentration not given with the values) | 3.8% of 69,000 active | AID 1259416; in the data active means activity change below about -70%, passing the limit was not always enough;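 further: host cells are HeLa cells infected with Toxoplasma gondii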
* marks the source's active call; other numbers are inactive results; i = inactive; ! = not active in a repeat. The sample as a whole holds a higher share of hits than the screen did.

SMILES	Tg IFNy HTS
COc1ccc2c(c1)NC1(CCN(C(=O)C3CCCCC3)CC1)c1cccn1-2	34
Cn1cccc1C(=O)N[C@H]1CN(C(N)=O)C2CCCOC21 (stereo partly drawn)	0
C[C@H](CO)N1C[C@H](C)[C@H](CN(C)Cc2ccc(F)cc2)Oc2cc(C#CC(C)(C)O)ccc2S1(=O)=O	275
COc1ccc2c(c1)NC1(CCN(C(=O)COc3ccc(Cl)cc3)CC1)c1cccn1-2	18
CC(=O)N1CCOCC12CCN(Cc1csc(C)n1)CC2	2
CC(=O)N1CCC2(CC1)CC(CC(=O)Nc1cccnc1)c1ccccc1O2 (stereo not drawn)	-5
CC(=O)Nc1ccc(C(=O)N(c2ccc(F)c(F)c2)C2(C(=O)NCc3ccccc3)CCN(C(C)=O)CC2)cc1	30
CCOc1ccc(NC(=O)c2c(O)c3cccnc3n(-c3ccc(F)cc3)c2=O)cc1	164
COc1cc(NC(=O)CN2C[C@@H](C)O[C@@H](C)C2)ccc1NC(=O)CC(C)C	4
CC(C)c1cc(C(C)C)c(S(=O)(=O)Nc2ccc(O)cc2)c(C(C)C)c1	-75*
CCS(=O)(=O)N1CCC(n2nc(-c3ccoc3C)oc2=O)CC1	21
Cc1nc(-c2ccccc2)sc1-c1nc(-c2ccc(C(C)(C)C)cc2)no1	-77*
Cc1onc(-c2ccccn2)c1C(=O)NCCc1c[nH]c2ccccc12	-21
COc1ccc(-c2cc3c(=O)n(Cc4nc(-c5cccc(OC)c5OC)oc4C)ccn3n2)cc1	-47
Cc1nccn1-c1ccc(CN(Cc2cccnc2)C2CC(C)(C)NC(C)(C)C2)cc1	18
COc1ccc(-c2nc(N3CCN(c4cccc(Cl)c4)CC3)c3ccccc3n2)cc1	-18
COc1cccc(Nc2nc(-c3nnc(-c4ccc(C)cc4)o3)nc3ccccc23)c1	95
CCN(CC)CCN(Cc1ccc(-c2ccc(C(F)(F)F)cc2)cc1)C(=O)Cn1c(SCc2ccc(F)cc2)nc(=O)c2c1CCC2	-76*
Cc1c(NC(=O)Cc2ccccc2)c(=O)n(-c2ccccc2)n1C	6
C[C@@H]1CN([C@@H](C)CO)S(=O)(=O)c2ccc(C#CC3(O)CCCC3)cc2O[C@@H]1CN(C)C(=O)Nc1cccc(F)c1	-104*
O=C(c1ccncc1)N1CCCC(c2nc(-c3cccnc3)no2)C1 (stereo not drawn)	-8
C=C[C@]1(C)C[C@@H](OC(=O)CSC(C)(C)CNC(=O)[C@H](N)C(C)C)[C@@]2(C)[C@H](C)CC[C@]3(CCC(=O)[C@H]32)[C@@H](C)[C@@H]1O	-65
CCOC(=O)c1nc(N2CCN(C3CCCCC3)CC2)c2ccccc2n1	4
O=C(Cc1cccc(F)c1)N1CCn2cc(Cn3cncn3)nc2C1	-15
COc1ccc(S(=O)(=O)Nc2ccc3c(c2)C(=O)N([C@@H](C)CO)C[C@H](C)[C@@H](CN(C)S(=O)(=O)c2ccc(Cl)cc2)OCCCC[C@H](C)O3)cc1	-130*
SMILES	Tg IFNy HTS
CCN(CC)C(=O)c1cc(=O)n(CC(=O)Nc2ccc(C)c(C)c2)c2ccccc12	12
O=C(c1ccsc1)N1CCO[C@@H]2[C@H]1CC[C@H]2OCc1ccccn1	78
COc1cc(OC)c(NC(=O)c2nc(Nc3ccc(C)cc3)c3ccccc3n2)cc1Cl	35
CC(C)CN1C[C@]23CN(C(=O)c4ccn[nH]4)C[C@@H](C[C@H]2S1(=O)=O)O3	-7
c1cncc(OCC2CC3(CCN(Cc4ccco4)CC3)CO2)c1 (stereo not drawn)	29
CCc1nnc(SCC(=O)Nc2ccc(N3CCN(S(C)(=O)=O)CC3)cc2)o1	-11
CN1CCN(c2cc(-c3cccnc3)nc3ccccc23)CC1	-16
Cc1nnsc1C(=O)Nc1ccc(-n2nc(C(F)(F)F)cc2C(F)(F)F)cc1	-81*
Cc1nn(Cc2nc(-c3ccc(NC(=O)c4ccc(C#N)cc4)cc3)oc2C)c(C)c1C	184
CC(=O)O[C@@]12CO[C@@H]1C[C@H](O)[C@@]1(C)C(=O)[C@H](O)C3=C(C)[C@@H](OC(=O)[C@H](O)[C@@H](NC(=O)OC(C)(C)C)c4ccccc4)C[C@@](O)([C@@H](OC(=O)c4ccccc4)[C@H]21)C3(C)C	-72*!
CCCc1ccc(S(=O)(=O)N2CCc3nc(-c4ccccc4)sc3C2)cc1	12
O=C(CN1C(=O)CCc2cc(S(=O)(=O)N3CCCC3)ccc21)Nc1cccc(F)c1	-19
COC(=O)CN1C(=O)N(CCc2ccccc2)C2(CCN(Cc3ccncc3)CC2)C1=O	-38
O=C(Nc1ccc(CSc2ccc(Cl)cc2)o1)Nc1ccccc1F	-25
O=C(Nc1ccccc1-c1ccccc1CO)C1CC1	6
COc1cc(OC)cc(C(=O)NCCc2csc(-c3cccc(F)c3)n2)c1	30
O=C(c1ccc(F)c(F)c1Nc1ccc(I)cc1F)N1CC(O)([C@@H]2CCCCN2)C1	-49
CCOC(=O)c1nc(NCCCN2CCN(Cc3ccccc3)CC2)c2ccccc2n1	2
COc1ccc(Nc2nc(-c3nnc(-c4cccc(C)c4)o3)nc3ccccc23)cc1OC	i
COc1ccc(C(=O)N2CCc3c([nH]c4ccccc34)C2c2ccc(F)cc2)cc1 (stereo not drawn)	-130*
CCC(CC)C(=O)N1CCC2(CC1)COCCN(Cc1ccncc1)C2	5
CNc1nc(C)c(C(=O)N2CCCC(c3cc(=O)nc4n3CCC4)C2)s1 (stereo not drawn)	9
Cc1ccc(C2(O)CCN(C(=O)C3CCCN(CC(N)=O)C3)CC2)nc1 (stereo not drawn)	16
O=S(=O)(Cc1noc(-c2cc(Cl)cc(Cl)c2)n1)c1ccc(Cl)cc1	-87*
CN(C)CC/C=C1/c2ccccc2COc2ccc(CC(=O)O)cc21	-2
SMILES	Tg IFNy HTS
Cc1ccc(NC(=O)OC2CCCCC2)cc1NC(=O)OC1CCCC1	-105*
CC1(C)NC(=O)N(CC(O)CN2C(=O)c3ccccc3C2=O)C1=O (stereo not drawn)	33
CCN1c2cc(C)ccc2-n2cccc2C12CCN(C(=O)Nc1cccc(C(F)(F)F)c1)CC2	-111*
Cc1cc(C)c2c(=O)n(Cc3nc(-c4ccc(OC(C)C)cc4)oc3C)c(=O)n(C)c2n1	5
COCCN1C(=O)CCc2cc(NC(=O)c3n[nH]c4ccccc34)ccc21	62
Cc1c(Br)cc2nsnc2c1C	-66
Cc1nc2c(C)cccc2cc1C(=O)NCC(c1ccc2c(c1)OCO2)N(C)C (stereo not drawn)	-3
O=c1cc(N2CCNCC2)oc2c(-c3ccccc3)cccc12	-85*!
COc1ccc(N(Cc2nc(-c3ccc(OC(C)C)cc3)oc2C)S(=O)(=O)c2ccccc2)cc1	-22
Brc1cccc(Nc2ncnc3cc4nc[nH]c4cc23)c1	-20
CCOC(=O)c1c(CNC)n(C)c2cc(Br)c(O)cc12	-6
CCCC(NC(=O)c1cnc(N2CCOCC2)nc1)c1cccs1 (stereo not drawn)	100
COc1ccc(-c2cc3c(=O)n(Cc4nc(-c5ccc(Cl)cc5)oc4C)ccn3n2)cc1	-38
c1ccc2c(Cc3c[nH]c4ccccc34)c[nH]c2c1	10
Cc1nc(OCC(=O)Nc2ccc(Br)cc2)c2ccccc2n1	-7
O=C(O)c1cncc(-c2cccs2)c1	-17
O=C(C(=O)N(Cc1ccccc1)CC1CCC1)c1ccccc1	-13
Fc1ccc(-c2nc3n(c2-c2ccncc2)CCS3)cc1	-78*
CCN(Cc1cnn(C)c1)C(=O)CC(=O)Nc1cccc(Cl)c1C	2
COc1ccc2[nH]c3c(c2c1)CCNC3=O	-89*
Cc1cccc(CN(Cc2cccc(F)c2)CC2CCCO2)n1 (stereo not drawn)	4
O=C(NCCc1csc(-c2ccc(Cl)cc2)n1)c1ccco1	-81*
Cc1ccc(OCCN(C)C(=O)c2cccc(C#CC(C)(C)O)c2)c(C)c1	-16
COc1ccc(C2c3[nH]c4ccccc4c3CCN2C(=O)Cc2cccs2)cc1 (stereo not drawn)	229
NC(=O)c1ccnc(N2CCC(N3CCCC3=O)CC2)c1	7
Cc1cc(C)n(Cc2nc(-c3ccc(NC(=O)c4cc(F)cc(F)c4)cc3)oc2C)n1	-32
O=C(c1ccoc1)N1CCC2(CCC(=O)N2Cc2cccnc2)CC1	0
CCOC(=O)c1cccc(NC(=O)CN2C(=O)CCc3cc(S(=O)(=O)N4CCCCC4)ccc32)c1	-34
